For 103 sequences, binding signal results are on record in PMC10668032, “Altered binding affinity of SIX1-Q177R correlates with enhanced WNT5A and WNT pathway effector expression in Wilms tumor”.

In all, about 33,000 sequences were measured (“e-score”: median about -0.05, highest 2% from about 0.38 on). For the sample, the highest values were picked, then their nearest neighbours and some sequences at random.

This experiment addresses T1, SIX1-Q177R homeodomain (human, UniProt Q15475 108-198, Q177R).
T1 sequence: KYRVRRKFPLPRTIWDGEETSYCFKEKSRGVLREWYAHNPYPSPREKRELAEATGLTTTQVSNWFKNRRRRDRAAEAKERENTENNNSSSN
Put plainly: universal protein binding microarray; Universal all-10-mer PBM (8x60K, AMADID 030236), 300 nM GST-tagged protein, Alexa Fluor 488 anti-GST; buffer, salt, pH and temperature not stated (as in Berger); high values mean tight binding. Conditions: protein: ivt; tags: N-terminal GST; dsDNA, one strand shown. The method in brief:
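Duplicate protein binding microarrays (universal 'all 10-mer', 8×60K format) were incubated with GST-tagged homeodomains at 300 nM final concentration. Binding was quantified as 8-mer E-scores with the Universal PBM Analysis Suite.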
In the case of CACCACCA, the binding signal stood at 0.329 ± 0.0106 E-score.

Consider GTGTGCGA, for which the binding signal came to 0.173 ± 0.0312 E-score.

Consider TACACCGA, for which the binding signal turned out to be 0.4853 ± 0.00441 E-score.

Turning to CCCAACAC, the binding signal stood at 0.403 ± 0.0145 E-score.

As for ACTGATCC, the binding signal amounted to 0.16 ± 0.00427 E-score.

Turning to CCAACACC, the binding signal stood at 0.47 ± 0.00509 E-score.

Turning to AGTCGGGG, the binding signal is 0.158 ± 0.0158 E-score.

With TAATCACA, the binding signal stood at 0.213 ± 0.0222 E-score.

With GTGCGCAC, the binding signal was 0.175 ± 0.0735 E-score.

On to CACTCATG, for which the binding signal stood at 0.244 ± 0.00471 E-score.

Regarding GGACACGA, the binding signal was determined as 0.356 ± 0.0172 E-score.

With CACGCAAC, the binding signal was 0.227 ± 0.0168 E-score.

On to CACGACGC, for which the binding signal was 0.151 ± 0.0468 E-score.

Consider ACCCGGAT, for which the binding signal was 0.301 ± 0.0466 E-score.

As for CGTGTTAA, the binding signal is 0.391 ± 0.0262 E-score.

Regarding CGCCGCCG, the binding signal was 0.208 ± 0.031 E-score.

In the case of GAGTATCA, the binding signal is 0.228 ± 0.0455 E-score.

As for GGTATACC, the binding signal is 0.303 ± 0.0126 E-score.

In the case of CACGGACA, the binding signal came out at 0.298 ± 0.0109 E-score.

As to ACAACACG, the binding signal came to 0.358 ± 0.0104 E-score.

Turning to CGGATCCG, the binding signal is 0.183 ± 0.00497 E-score.

Turning to ATGTACAC, the binding signal stood at 0.435 ± 0.00667 E-score.

Consider CCGGTGCA, for which the binding signal worked out at 0.203 ± 0.0164 E-score.

As for ACAACACC, the binding signal came out at 0.455 ± 0.00357 E-score.

With CCATGGGA, the binding signal worked out at 0.153 ± 0.052 E-score.

For the sequence AACCCCCG, the binding signal stood at 0.244 ± 0.0392 E-score.

For the sequence CGGTGCGA, the binding signal was determined as 0.155 ± 0.0742 E-score.

For ACGGTCTC, the binding signal amounted to 0.153 ± 0.00373 E-score.

ACACCAGC: the binding signal was found to be 0.4638 ± 0.00122 E-score.

For the sequence GAAACACC, the binding signal was determined as 0.4545 ± 0.000905 E-score.

With AGTGTATA, the binding signal was 0.359 ± 0.0244 E-score.

For GTGTGGAA, the binding signal worked out at 0.193 ± 0.0214 E-score.

As to CACCGTCC, the binding signal was 0.276 ± 0.00535 E-score.

For the sequence GATGACCC, the binding signal amounted to 0.211 ± 0.0466 E-score.

On to CAAACACG, for which the binding signal is 0.32 ± 0.0109 E-score.

For CACGCGAG, the binding signal is 0.27 ± 0.0228 E-score.

Turning to ACCCCCTA, the binding signal is 0.337 ± 0.0127 E-score.

For the sequence CCCCGAAA, the binding signal was determined as 0.168 ± 0.0462 E-score.

For CAACACTA, the binding signal is 0.34 ± 0.0042 E-score.

With ACTGGGAG, the binding signal is 0.223 ± 0.0162 E-score.

Turning to CGGATACA, the binding signal stood at 0.294 ± 0.0106 E-score.

For CACCCGCG, the binding signal is 0.301 ± 0.00786 E-score.

For AGTGTCTA, the binding signal was determined as 0.3723 ± 0.00362 E-score.

For ACTCTTAT, the binding signal stood at 0.212 ± 0.0414 E-score.

With AACAGGGG, the binding signal came out at 0.17 ± 0.00571 E-score.

Consider AACACTCC, for which the binding signal worked out at 0.379 ± 0.0156 E-score.

As to ACACTCCA, the binding signal worked out at 0.373 ± 0.0149 E-score.

On to CACCGCCC, for which the binding signal was 0.3 ± 0.0125 E-score.

Turning to ATGGACAC, the binding signal came to 0.419 ± 0.00799 E-score.

Turning to CCCTCCCA, the binding signal turned out to be 0.176 ± 0.0422 E-score.

Turning to CGGTGTCC, the binding signal was determined as 0.489 ± 0.00456 E-score.

As to CACTCTCC, the binding signal stood at 0.192 ± 0.0425 E-score.

On to GACACTCC, for which the binding signal worked out at 0.43377 ± 0.000417 E-score.

As for ATACCCAG, the binding signal stood at 0.274 ± 0.0157 E-score.

On to TGTATACA, for which the binding signal is 0.283 ± 0.0331 E-score.

In the case of ACACCTCA, the binding signal worked out at 0.452 ± 0.0073 E-score.

On to CAGGACAC, for which the binding signal came to 0.423 ± 0.02 E-score.

For CTAGACCC, the binding signal was determined as 0.184 ± 0.00755 E-score.

Take CCACCCCC: the binding signal turned out to be 0.209 ± 0.0542 E-score.

In the case of CCCCGTCG, the binding signal was 0.161 ± 0.0244 E-score.

For ACACTTAG, the binding signal is 0.355 ± 0.0376 E-score.

For GAGCACCA, the binding signal stood at 0.243 ± 0.0142 E-score.

CACCCTGC: the binding signal turned out to be 0.293 ± 0.0291 E-score.

Take CACACGTA: the binding signal came to 0.262 ± 0.0227 E-score.

ACACGTAC: the binding signal is 0.353 ± 0.00478 E-score.

Take CAAAGGGG: the binding signal worked out at 0.188 ± 0.0422 E-score.

Consider AGGGTATG, for which the binding signal was 0.226 ± 0.0255 E-score.

For the sequence CGTCACAC, the binding signal came out at 0.288 ± 0.0273 E-score.

Regarding AGACACTG, the binding signal was 0.341 ± 0.0138 E-score.

In the case of ATTAACCC, the binding signal came out at 0.187 ± 0.00393 E-score.

For CAAGGGTG, the binding signal was 0.252 ± 0.0109 E-score.

With CGGAGTGA, the binding signal worked out at 0.216 ± 0.008 E-score.

For CACGACCA, the binding signal stood at 0.227 ± 0.0193 E-score.

As for AGGGTAAC, the binding signal came out at 0.176 ± 0.0073 E-score.

In the case of ATGACCCG, the binding signal was determined as 0.2 ± 0.00637 E-score.

As to CAGTCGGG, the binding signal worked out at 0.196 ± 0.029 E-score.

Regarding CCCTGACG, the binding signal amounted to 0.152 ± 0.00643 E-score.

For the sequence GAACACGA, the binding signal was found to be 0.3393 ± 0.000771 E-score.

For TACTCCAA, the binding signal was determined as 0.198 ± 0.0212 E-score.

Take ATAACACG: the binding signal is 0.402 ± 0.0181 E-score.

On to CGTGTTCC, for which the binding signal worked out at 0.34 ± 0.0151 E-score.

In the case of GGGTGCTA, the binding signal came out at 0.217 ± 0.00882 E-score.

CGTGTTGC: the binding signal is 0.333 ± 0.0224 E-score.

As to AACGTGTA, the binding signal is 0.353 ± 0.0523 E-score.

CCCGACAC: the binding signal was 0.45 ± 0.0155 E-score.

For CCGGGGTA, the binding signal is 0.284 ± 0.00939 E-score.

Turning to GGTGTCAC, the binding signal amounted to 0.4915 ± 0.00356 E-score.

Take AAAACACG: the binding signal was found to be 0.321 ± 0.0302 E-score.

GGGGTGGA: the binding signal amounted to 0.159 ± 0.0262 E-score.

Consider GGGTTACA, for which the binding signal stood at 0.242 ± 0.0177 E-score.

As for ACGCCGTG, the binding signal is 0.185 ± 0.00332 E-score.

On to GAGGGGTA, for which the binding signal turned out to be 0.277 ± 0.00472 E-score.

Consider AGGTACAC, for which the binding signal is 0.452 ± 0.00159 E-score.

Take ACGCGTCC: the binding signal was determined as 0.174 ± 0.00808 E-score.

With CACGGGTC, the binding signal is 0.253 ± 0.0022 E-score.

Take GCACCATA: the binding signal came out at 0.174 ± 0.00986 E-score.

For GTTCCGGA, the binding signal amounted to 0.175 ± 0.0199 E-score.

Regarding AGTGTAAT, the binding signal stood at 0.413 ± 0.0369 E-score.

In the case of AAAACACA, the binding signal stood at 0.188 ± 0.0109 E-score.

On to AGAGTCAT, for which the binding signal worked out at 0.1867 ± 0.000552 E-score.

In the case of GACGCCGC, the binding signal was found to be 0.151 ± 0.0247 E-score.

Consider AGAAACAC, for which the binding signal was 0.408 ± 0.0147 E-score.

Take CCGCCCCA: the binding signal was found to be 0.239 ± 0.0124 E-score.
